{"source": "PubChem BioAssay AID1918969", "about": "(ICCB-Longwood Screening Facility, Harvard Medical School, 2023)", "note": "Screen size: about 190,000 compounds; about 280 (0.15%) were called active. Cut-off read from the data, not from the text of the source: active = inhibition above about 27% (passing the limit was not always enough); inactive = the rest. The list comes from a sample in which actives are over-represented; it also holds similar structures and randomly drawn compounds."}
{"system": "HCMV UL50-UL53 nuclear egress complex (human cytomegalovirus)", "assay": "inhibitors of HCMV UL50-UL53 interaction, biochemical, HTRF (AID 1918969)", "conditions": "normalized percent inhibition, stronger effect = higher value, concentration not given here"}
{"smiles": "CCCCCC#CCC#CCCCCCCCC(=O)O", "inhibition": "-8.8% (inactive)"}
{"smiles": "COc1ccc(F)cc1-c1cc(N2CCN(S(=O)(=O)c3ccc(F)c(Cl)c3)CC2)ncn1", "inhibition": "-27.5% (inactive)"}
{"smiles": "O=C(CC(c1ccccc1)c1ccccc1)NCc1ccco1", "inhibition": "13.4% (inactive)"}
{"smiles": "NCC(c1ccccc1)N1CCCC1", "note": "(configuration not stated)", "inhibition": "-3.2% (inactive)"}
{"smiles": "COc1ccccc1-c1nnc(SCC(=O)Nc2cccc3nsnc23)n1-c1ccccc1", "inhibition": "-31.2% (inactive)"}
{"smiles": "N#Cc1cccc(NC(=O)CSc2ncccn2)c1", "inhibition": "14.4% (inactive)"}
{"smiles": "NS(=O)(=O)c1ccc(NC(=O)c2cc(-c3ccc4c(c3)OCO4)nc3ccccc23)cc1", "inhibition": "-4.6% (inactive)"}
{"smiles": "O=C(CCc1nc2ccccc2s1)OCC(=O)c1ccco1", "inhibition": "-34.2% (inactive)"}
{"smiles": "CCn1c(COC(=O)C2CSC3(C)CCC(=O)N23)nc2cc(S(=O)(=O)N(C)C)ccc21", "note": "(configuration not stated)", "inhibition": "-24.2% (inactive)"}
{"smiles": "O=C(NCCO)c1ccc(C(=O)NCCO)cc1", "inhibition": "-13.4% (inactive)"}
{"smiles": "CCOc1cc(C=C2C(=O)NC(=O)NC2=O)ccc1OCCOc1ccc([N+](=O)[O-])cc1", "inhibition": "-8.1% (inactive)"}
{"smiles": "Cn1c(CCc2ccc(NC(=O)CN3C(=O)COc4ccccc43)cc2)nc2ccccc21", "inhibition": "-5.5% (inactive)"}
{"smiles": "O=C(CC1=NS(=O)(=O)c2ccccc2N1)N1CCN(C(c2ccccc2)c2ccccc2)CC1", "inhibition": "-9.6% (inactive)"}
{"smiles": "COc1ccc(OCCCn2c(C3CC(=O)N(c4ccc(F)cc4)C3)nc3ccccc32)cc1", "note": "(configuration not stated)", "inhibition": "-4.1% (inactive)"}
{"smiles": "O=C1CC(c2ccc(S(=O)(=O)N3CCCc4ccccc43)cc2)CN1", "note": "(configuration not stated)", "inhibition": "-28.3% (inactive)"}
{"smiles": "CCN1C(=O)c2cccc3c(S(=O)(=O)Nc4cccc(C)n4)ccc1c23", "inhibition": "-9% (inactive)"}
{"smiles": "S=C(c1ccncc1)N1CCOCC1", "inhibition": "-13.4% (inactive)"}
{"smiles": "O=C(NC1CCCC1)c1ccc(N2CCOc3ccccc32)s1", "inhibition": "42.2% (active)"}
{"smiles": "Cn1cc(CCC(=O)NC2CC2)c2ccccc21", "inhibition": "0.4% (inactive)"}
{"smiles": "CCOC(C)=C(C#N)C#N", "inhibition": "5.1% (inactive)"}
{"smiles": "CCOC(=O)C(C(=O)c1ccccc1)C1(O)C(=O)c2ccccc2C1=O", "note": "(configuration not stated)", "inhibition": "94.1% (active)"}
{"smiles": "CCCc1noc(-c2cc(S(N)(=O)=O)ccc2OC)n1", "inhibition": "3.5% (inactive)"}
{"smiles": "N#CC(C#N)=C1SCN(c2cccc(Cl)c2)CS1", "inhibition": "-5% (inactive)"}
{"smiles": "Cc1ccc(S(=O)(=O)N/N=C2/CSCC2NC(=O)c2ccccc2)cc1", "note": "(configuration not stated)", "inhibition": "-22.7% (inactive)"}
{"smiles": "Cc1ccc(C)c2c1NC(c1ccc(Br)cc1)C1CC=CC21", "note": "(configuration not stated)", "inhibition": "-3.3% (inactive)"}
{"smiles": "CC(=O)Nc1ccc(N2C(=O)c3cc(C)nn3CC2(C)C(=O)NCc2ccc(Cl)cc2)cc1", "note": "(configuration not stated)", "inhibition": "-1.4% (inactive)"}
{"smiles": "CNC(=O)c1ccc(N2CCOc3ccc(Cl)cc32)s1", "inhibition": "14.6% (inactive)"}
{"smiles": "O=C(NC1CCCC1)c1cc(-c2ccccc2)on1", "inhibition": "-1.9% (inactive)"}
{"smiles": "CCCn1c2ccccc2n2cc(-c3ccc(F)cc3)nc12", "inhibition": "-23.6% (inactive)"}
{"smiles": "COc1ccc(NC(=O)CN2C(=O)C(C)(C)c3ccccc32)cc1", "inhibition": "-13.1% (inactive)"}
{"smiles": "Cc1noc(C)c1COc1ccc(C(=O)OCC(=O)Nc2sc3c(c2C(N)=O)CCC3)cc1", "inhibition": "13.2% (inactive)"}
{"smiles": "Fc1cccc(Cl)c1CSc1nnc(-c2c[nH]c3ccccc23)o1", "inhibition": "15.6% (inactive)"}
{"smiles": "OC(Cc1nc2ccccc2o1)c1ccccc1", "note": "(configuration not stated)", "inhibition": "-3.6% (inactive)"}
{"smiles": "CC1CN(Cn2[nH]c(=O)ccc2=O)CC(C)O1", "note": "(configuration not stated)", "inhibition": "-7.4% (inactive)"}
{"smiles": "Cc1ccc(NC(=O)CCCc2nc3cccnc3n2CCC(C)C)cc1", "inhibition": "-10.6% (inactive)"}
{"smiles": "C#CCN1C(=O)C(c2c(-c3ccc(Cl)cc3)[nH]c3c2c(=O)n(C)c(=O)n3C)c2ccccc21", "note": "(configuration not stated)", "inhibition": "-14.2% (inactive)"}
{"smiles": "CCN(CC)c1ccc2cc(-c3csc(-c4nc(-c5cc6ccc(N(CC)CC)cc6oc5=O)cs4)n3)c(=O)oc2c1", "inhibition": "-0.5% (inactive)"}
{"smiles": "O=C(Nc1c[nH]c(=O)[nH]c1=O)c1ccco1", "inhibition": "-1.3% (inactive)"}
{"smiles": "O=c1c(-c2nnc3c(Cl)nc4ccccc4n23)coc2ccccc12", "inhibition": "-9.1% (inactive)"}
{"smiles": "CCOC(=O)c1c(NC(=O)CSc2nccn2C)sc2c1CCC(C)C2", "note": "(configuration not stated)", "inhibition": "-12.2% (inactive)"}
{"smiles": "COc1ccc(-c2cc(C3CC3)nc3sc(C(N)=O)c(N)c23)cc1", "inhibition": "-38.3% (inactive)"}
{"smiles": "CCOc1cccc(C(=O)Nc2ccccc2C(=O)OC)c1", "inhibition": "9.1% (inactive)"}
{"smiles": "O=C(NC1CCCC1)c1ccc(Br)s1", "inhibition": "-3.7% (inactive)"}
{"smiles": "O=S(=O)(Nc1ccc(-c2ccc(N3CCCCC3)nn2)cc1)c1ccc(F)cc1F", "inhibition": "-38.3% (inactive)"}
{"smiles": "CCn1c(=O)c(=O)n(CC)c2cc(N3CCCCC3)c(NC(=O)c3ccccc3)cc21", "inhibition": "-23.2% (inactive)"}
{"smiles": "CCOc1ccc(CN(C)C(=O)C2=NNC(=O)CC2)cc1", "inhibition": "-31.5% (inactive)"}
{"smiles": "CCOC(=O)c1cc(Nc2cc(OCC)ccc2OCC)c2cc(C)ccc2n1", "inhibition": "-15.8% (inactive)"}
{"smiles": "CCOC(=O)c1c(NC(=O)Cc2ccccc2)sc(C(=O)Nc2cccc(C(F)(F)F)c2)c1C", "inhibition": "8.1% (inactive)"}
{"smiles": "Cc1ccc(CNC(=O)c2ccc(-n3nnc4cccnc43)cc2)cc1", "inhibition": "-21.8% (inactive)"}
{"smiles": "CCc1nc2cccnc2n1-c1ccc(CC(=O)N2CCOCC2)cc1", "inhibition": "-27.2% (inactive)"}
{"smiles": "Cc1ccc(C2/C(=C(\\O)c3ccccc3)C(=O)C(=O)N2CCN2CCOCC2)cc1", "note": "(configuration not stated)", "inhibition": "0.4% (inactive)"}
{"smiles": "Cn1c(CNC(=O)OC(C)(C)C)nnc1SCc1c(F)cccc1Cl", "inhibition": "-17% (inactive)"}
{"smiles": "COc1ccc(C2CC(=O)C3=C(C2)NC(C)=C(C(=O)Nc2ccc(C)cc2)C3c2ccccc2)cc1OC", "note": "(configuration not stated)", "inhibition": "-11.7% (inactive)"}
{"smiles": "CCOC(=O)C1=C(C)N(c2ccc(OC)cc2)C(=O)/C1=C\\c1ccco1", "inhibition": "-53.1% (inactive)"}
{"smiles": "CCOc1ccc(NC(=O)CCCN2C(=O)/C(=C/c3ccc(Cl)cc3)SC2=S)cc1", "inhibition": "-12.3% (inactive)"}
{"smiles": "COc1cc(-c2noc(-c3ccccc3)n2)ccc1OCC(=O)Nc1ccc(F)cc1", "inhibition": "-31.7% (inactive)"}
{"smiles": "Cc1ccc(S(=O)(=O)N(C)CC(=O)OCc2nc3ccccc3s2)cc1", "inhibition": "-25.9% (inactive)"}
